In PubChem BioAssay (Tox21) one finds Potency data, which are given here for 21 molecules.

Activity calls are given as the source filed them. A call without a number means that no potency is given here. Unless noted, calls come from the whole dose curve.
Potency is the fitted concentration of half-maximal effect.

Estrogen receptor (Homo sapiens), sequence (P03372 whole entry, looked up): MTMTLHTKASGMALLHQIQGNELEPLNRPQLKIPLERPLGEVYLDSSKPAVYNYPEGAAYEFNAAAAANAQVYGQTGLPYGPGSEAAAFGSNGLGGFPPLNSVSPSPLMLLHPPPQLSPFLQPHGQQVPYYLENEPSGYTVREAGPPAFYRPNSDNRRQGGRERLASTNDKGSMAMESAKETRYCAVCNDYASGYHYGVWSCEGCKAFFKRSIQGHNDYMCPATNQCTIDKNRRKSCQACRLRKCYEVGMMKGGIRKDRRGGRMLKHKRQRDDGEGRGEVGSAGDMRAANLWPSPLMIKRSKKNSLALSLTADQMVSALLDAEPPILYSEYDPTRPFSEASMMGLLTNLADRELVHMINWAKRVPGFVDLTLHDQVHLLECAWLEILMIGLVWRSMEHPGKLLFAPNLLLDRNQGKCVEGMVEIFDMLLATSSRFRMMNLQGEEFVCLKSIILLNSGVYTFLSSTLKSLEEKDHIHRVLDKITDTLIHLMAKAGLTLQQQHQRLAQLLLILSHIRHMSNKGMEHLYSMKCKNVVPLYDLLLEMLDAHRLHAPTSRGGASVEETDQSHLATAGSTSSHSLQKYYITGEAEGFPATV

One experiment has as its target Estrogen receptor (Homo sapiens) (UniProt P03372). The experiment is described as follows: qHTS assay to identify small molecule agonists of the estrogen receptor alpha (ER-alpha) signaling pathway (AID 743075).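 Note: HEK293 GripTite cells with ER-alpha and UAS-driven beta-lactamase reporter.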 Particulars: HEK293 ER-alpha-UAS-bla, beta-lactamase FRET ratio, 18 h; series mostly up to 70.1 µM.
On to `Cc1ccc(Nc2nccc(N(C)c3ccc4c(C)n(C)nc4c3)n2)cc1S(N)(=O)=O`, for which the Potency entry is “inactive”.
Still for that read-out and setting: to `O=C1OCCN1/N=C/c1ccc([N+](=O)[O-])o1` belongs 848 nM [inconclusive] (active); to `O=C(Nc1ccccc1)Nc1ccccc1`, “inactive”; to `CC(CCc1ccc2c(c1)OCO2)NN` (stereo not drawn), “inactive”.
Same read-out and setting: to `CCCCCC=CCC=CCCCCCCCC(=O)OCC` belongs “inactive”; to `CC(C)(O)c1ccccc1CC[C@@H](SCC1(CC(=O)O)CC1)c1cccc(/C=C/c2ccc3ccc(Cl)cc3n2)c1`, “inactive”.
As to `O=C(N/N=C/c1ccc([N+](=O)[O-])o1)c1ccc(O)cc1`, the Potency result was “inactive”.
As to `CCCOc1ccc(S(=O)(=O)N2CCN(CC)CC2)cc1-c1nc2c(CC)n(Cc3ccccn3)nc2c(=O)[nH]1`, the Potency result is “inactive”.
As for `Nc1ccc(C(=O)OCCCOC(=O)c2ccc(N)cc2)cc1`, the Potency result is “inactive”.
Take `CC(=O)Nc1ccc(N)cc1`: the Potency entry is “inactive”.
As to `c1ccc(COCc2ccccc2)cc1`, the Potency result was “inactive”.
`CC1(C)O[C@@H]2C[C@H]3[C@@H]4CCC5=CC(=O)C=C[C@]5(C)[C@H]4[C@@H](O)C[C@]3(C)[C@]2(C(=O)CO)O1`: the Potency result is “inactive”.
As to `Cc1ccc(S(=O)(=O)NC2CCCCC2)cc1`, the Potency entry was “inactive”.
On to `ON(Cc1ccccc1)Cc1ccccc1`, for which the Potency result is “inactive”.
Regarding `CC(=O)OCC(=O)[C@H]1CC[C@H]2[C@@H]3CCC4=CC(=O)CC[C@]4(C)[C@H]3CC[C@]12C`, the Potency entry is “inactive”.
Same read-out and setting: next, `CCCCCCCCCCCC[N+](C)(C)CCCS(=O)(=O)[O-]`: “inactive”; `CC1CC(=O)NN=C1c1ccc(NCC(C)(C)NCC(O)COc2cc(Cl)ccc2C#N)cc1` (stereo not drawn): “inactive”; `CC(N)CN` (stereo not drawn): “inactive”.
Consider `CCCCOC(=O)CCS`, for which the Potency result is “inactive”.
As for `O=C(O)C(Cc1cc(I)c(O)c(I)c1)c1ccccc1` (stereo not drawn), the Potency result is “inactive”.

The target is the same in a further experiment. The experiment is described as follows: qHTS assay to identify small molecule agonists of the estrogen receptor alpha (ER-alpha) signaling pathway using the BG1 cell line (AID 743079; active = well fitted activation curve with a large enough effect in the repeat runs; inconclusive = weak or mixed curves, or effect the other way; inactive = no such curve, though single readings can be large or run the other way; note: nearly all actives have a fitted effect of over 20% in size). Particulars: BG1Luc4E2 cells, ERE-luciferase agonist, 22 h; activation: at 70.3 µM (top of the series).
Regarding `O=C1OCCN1/N=C/c1ccc([N+](=O)[O-])o1`, the Potency is 168 nM (active).
For `O=C(Nc1ccccc1)Nc1ccccc1`, the Potency is 19400 nM (active).
In the case of `CCCCCC=CCC=CCCCCCCCC(=O)OCC`, the Potency result was “inactive”.
On to `CCCOc1ccc(S(=O)(=O)N2CCN(CC)CC2)cc1-c1nc2c(CC)n(Cc3ccccn3)nc2c(=O)[nH]1`, for which the Potency result is “inactive”.
Take `CC(=O)Nc1ccc(N)cc1`: the Potency entry is “inactive”.
As to `c1ccc(COCc2ccccc2)cc1`, the Potency entry was “inactive”.
For the molecule `CC1(C)O[C@@H]2C[C@H]3[C@@H]4CCC5=CC(=O)C=C[C@]5(C)[C@H]4[C@@H](O)C[C@]3(C)[C@]2(C(=O)CO)O1`, the Potency was 596 nM (active).
As for `ON(Cc1ccccc1)Cc1ccccc1`, the Potency entry is “inactive”.
On the same count and under the same terms, to `CC(=O)OCC(=O)[C@H]1CC[C@H]2[C@@H]3CCC4=CC(=O)CC[C@]4(C)[C@H]3CC[C@]12C` belongs 4220 nM (active); to `CCCCCCCCCCCC[N+](C)(C)CCCS(=O)(=O)[O-]`, “inactive”.
As for `CC1CC(=O)NN=C1c1ccc(NCC(C)(C)NCC(O)COc2cc(Cl)ccc2C#N)cc1` (stereo not drawn), the Potency entry was “inactive”.
Regarding `CC(N)CN` (stereo not drawn), the Potency result was “inactive”.
For `CCCCC(=O)O[C@]1(C(=O)CO)CC[C@H]2[C@@H]3CCC4=CC(=O)CC[C@]4(C)[C@H]3[C@@H](O)C[C@@]21C`, the Potency entry was “inactive”.
